Data on eight compounds can be found in PubChem BioAssay (Tox21).

“And” between values parts separate entries of the source, which are not always exact repeats. Equal entries are not always repeated. Inconclusive results are not listed. Some structures have more than one record in an assay (separate samples or runs), and their calls can disagree. The source made the active and inactive calls. Unless noted, the call rests on the fitted dose curve; in most records, active means well fitted curve in the direction sought with a large enough effect in the repeat runs; inconclusive means weak or mixed curves; inactive means no such curve, though single readings can be large; an effect the other way counts as inactive or inconclusive.

Test [1] is described as follows: qHTS assay to identify small molecule antagonists of the thyroid receptor (TR) signaling pathway - cell viability counter screen (AID 743064). Further: nearly all actives have a fitted effect of over 50% in size. Further: potency means the concentration at half of the fitted maximal effect. A digest of the protocol: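 Rat GH3 pituitary tumor cells stably expressing two TR response elements driving luciferase were plated, rested 4 h, then dosed with library compounds and T3 (1 nM final). After 23.5 h at 37 °C, CellTiter-Fluor was added for 30 min and fluorescence recorded.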
For orientation: qHTS replaces the single test concentration by a dilution series.

Test [2] is described as follows: qHTS assay to identify small molecule antagonists of the thyroid receptor (TR) signaling pathway (AID 743065). Further: nearly all actives have a fitted effect of over 55% in size. Further: potency means the concentration at half of the fitted maximal effect. A digest of the protocol:
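GH3.TRE-Luc rat pituitary cells carrying two TR response elements driving luciferase were plated for 4 h, given compound plus 1 nM T3 (final), and incubated 23.5 h at 37 C. ONE-Glo luminescence measured reporter inhibition; CellTiter-Fluor fluorescence tracked cytotoxicity.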

Test [3] relates to thyroid hormone receptor (rat, GH3 cells). The test is described as follows: qHTS assay to identify small molecule agonists of the thyroid receptor (TR) signaling pathway (AID 743066; calls by dose curve).
A short description of test [4]: qHTS assay to identify small molecule antagonists of the estrogen receptor alpha (ER-alpha) signaling pathway - cell viability counter screen (AID 743074; calls by dose curve;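 further: HEK293 cells carrying ER-alpha-UAS-bla reporter stimulated with 17beta-estradiol; nearly all actives have a fitted effect of over 45% in size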; further: potency means the concentration at half of the fitted maximal effect).
The nature of test [5]: qHTS assay to identify small molecule antagonists of the estrogen receptor alpha (ER-alpha) signaling pathway using the BG1 cell line - cell viability counter screen (AID 743081).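 Further: compound given together with 17beta-estradiol as the ER stimulus; nearly all actives have a fitted effect of over 45% in size.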 Further: potency means the concentration at half of the fitted maximal effect.
Another test concerns the target Aromatase (Homo sapiens) (UniProt P11511). As to the kind of experiment: qHTS assay to identify aromatase inhibitors (AID 743083). Further: nearly all actives have a fitted effect of over 55% in size. Further: potency means the concentration at half of the fitted maximal effect.
Test [6] in a line: qHTS assay to identify aromatase inhibitors - cell viability counter screen (AID 743084).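 Further: cells stimulated with testosterone during compound exposure; nearly all actives have a fitted effect of over 55% in size.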 Further: potency means the concentration at half of the fitted maximal effect.
Test [7] deals with Aryl hydrocarbon receptor (Homo sapiens) (UniProt P35869). The test is described as follows: qHTS assay to identify small molecule that activate the aryl hydrocarbon receptor (AhR) signaling pathway (AID 743085). Further: nearly all actives have a fitted effect of over 15% in size. Further: potency means the concentration at half of the fitted maximal effect.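 On activation: HG2L7.5c1 human HepG2 liver cells with stably integrated DRE-driven firefly reporter; series mostly up to about 70 µM.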 Put shortly:
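Compounds were tested in HepG2 hepatocellular carcinoma cells harbouring a stably integrated luciferase gene under control of 20 DREs. Increased reporter signal after 24 h treatment at 37C was taken as AhR activation.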

Test [8] in a line: qHTS assay to identify small molecule that activate the aryl hydrocarbon receptor (AhR) signaling pathway - cell viability counter screen (AID 743086).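 Further: HepG2 liver cells carrying the AhR DRE luciferase reporter; series mostly up to about 70 µM; nearly all actives have a fitted effect of over 45% in size.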 Put shortly:
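HepG2-AhR-luc (HG2L7.5c1) cells, 4000/well, were preincubated 5 h at 37C, exposed to compound in qHTS format for 24 hr at 37C, then given CellTiter-Fluor for 30 min; viability was read as fluorescence in the reporter wells.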

Test [9] addresses Peroxisome proliferator-activated receptor gamma (Homo sapiens) (UniProt P37231). As to the kind of experiment: qHTS assay to identify small molecule agonists of the peroxisome proliferator-activated receptor gamma (PPARg) signaling pathway (AID 743094; active means well fitted activation curve with a large enough effect in the signal ratio in the repeat runs, not every such curve was filed as active; the % refers to the signal ratio). A digest of the protocol:
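Agonism was assessed in a beta-lactamase reporter system, HEK293H cells with a stably integrated UAS-bla construct under PPARg control; the 17 h treatment at 37C preceded a 1 h room-temperature FRET substrate read.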

Test [10] has the same target. As to the kind of experiment: qHTS assay to identify small molecule antagonists of the peroxisome proliferator-activated receptor gamma (PPARg) signaling pathway (AID 743191; calls by dose curve; further: series mostly up to about 63 µM; nearly all actives have a fitted effect of over 30% in size). Put shortly:
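GeneBLAzer PPARg UAS-bla HEK293H cells carrying a UAS-driven beta-lactamase reporter were plated at 3000 cells/well, preincubated 5 h at 37C, then given compound for 17 h at 37C; LiveBLAzer B/G FRET substrate was read after 1 h at room temperature.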

A short description of test [11]: qHTS assay to identify small molecule antagonists of the peroxisome proliferator-activated receptor gamma (PPARg) signaling pathway - cell viability counter screen (AID 743194). Further: nearly all actives have a fitted effect of over 55% in size. A digest of the protocol: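 PPARg-UAS-bla HEK293H cells were plated, rested 5 h at 37 C, then treated with compounds plus rosiglitazone (50 nM final) for 17 h at 37 C; viability was then read by CellTiter-Glo luminescence after 30 min at room temperature.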

The nature of test [12]: qHTS assay for small molecule agonists of the antioxidant response element (ARE) signaling pathway (AID 743202; active means well fitted activation curve with a large enough effect in the signal ratio in the repeat runs, not every such curve was filed as active; the % refers to the signal ratio; further: potency means the concentration at half of the fitted maximal effect). Put shortly:
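Following a 16 h, 37 C exposure of reporter HepG2 cells (ARE-driven beta-lactamase, 2,000 cells/well) to compounds, FRET substrate was applied for 2 h at room temperature and fluorescence intensity recorded.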

The nature of test [13]: qHTS assay for small molecule agonists of the antioxidant response element (ARE) signaling pathway - cell viability counter screen (AID 743203; calls by dose curve; further: nearly all actives have a fitted effect of over 55% in size). Put shortly: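 ATP content via CellTiter-Glo luminescence served as the viability measure. Cells: ARE-bla HepG2, 2,000 per well. Exposure: 16 hrs, 37C/5% CO2.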
Test [14] in a line: qHTS assay for small molecule activators of the heat shock response signaling pathway - cell viability counter screen (AID 743209). Further: nearly all actives have a fitted effect of over 50% in size. A digest of the protocol: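 Compounds dissolved in DMSO were added to overnight-plated HSE-bla HeLa cells and left 5 h at 37 C. Cell viability was quantified by luminescence using CellTiter-Glo.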
Test [15] in a line: qHTS assay for small molecule activators of the heat shock response signaling pathway (AID 743210; active means well fitted activation curve with a large enough effect in the signal ratio in the repeat runs, with a control signal flat, not every such curve was filed as active; the % refers to the signal ratio; further: series mostly up to about 63 µM). Put shortly: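 Heat shock element–beta-lactamase HeLa reporter cells; qHTS with compounds for 5 h at 37 C; detection by FRET substrate fluorescence after 2.5 h at RT.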
Test [16] addresses Estrogen receptor (Homo sapiens) (UniProt P03372). As to the kind of experiment: qHTS assay to identify small molecule antagonists of the estrogen receptor alpha (ER-alpha) signaling pathway (AID 743069; active means well fitted curve in the direction sought with a large enough effect in the signal ratio in the repeat runs, not every such curve was filed as active; the % refers to the signal ratio). Put shortly:
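A 17beta-estradiol challenge was applied right after compound transfer to ER-alpha-UAS-bla HEK293 cells previously kept in charcoal-stripped serum. Plates stood 18 hr at 37C and 5% CO2; fluorescence was read following 2 hr FRET substrate loading at room temperature.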

Test [17] has the same target. As to the kind of experiment: qHTS assay to identify small molecule agonists of the estrogen receptor alpha (ER-alpha) signaling pathway (AID 743075; calls by dose curve;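 further: HEK293 GripTite cells with ER-alpha and UAS-driven beta-lactamase reporter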).
Test [18] shares this target. As to the kind of experiment: qHTS assay to identify small molecule agonists of the estrogen receptor alpha (ER-alpha) signaling pathway using the BG1 cell line (AID 743079). Further: nearly all actives have a fitted effect of over 20% in size. Further: potency means the concentration at half of the fitted maximal effect.
The nature of test [19]: qHTS assay to identify small molecule antagonists of the estrogen receptor alpha (ER-alpha) signaling pathway using the BG1 cell line (AID 743080; calls by dose curve;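 further: BG1 cells stimulated with 17beta-estradiol alongside compound; series mostly up to about 70 µM; nearly all actives have a fitted effect of over 25% in size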). A digest of the protocol: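 Endogenous full-length ER-alpha in BG1-Luc-4E2 cells drives a stably integrated 4×ERE luciferase gene; compounds were tested against 17beta-estradiol over 21.5 h, with luminescence and multiplexed viability fluorescence recorded.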

Chain of Aryl hydrocarbon receptor (Homo sapiens) (P35869 whole entry, looked up): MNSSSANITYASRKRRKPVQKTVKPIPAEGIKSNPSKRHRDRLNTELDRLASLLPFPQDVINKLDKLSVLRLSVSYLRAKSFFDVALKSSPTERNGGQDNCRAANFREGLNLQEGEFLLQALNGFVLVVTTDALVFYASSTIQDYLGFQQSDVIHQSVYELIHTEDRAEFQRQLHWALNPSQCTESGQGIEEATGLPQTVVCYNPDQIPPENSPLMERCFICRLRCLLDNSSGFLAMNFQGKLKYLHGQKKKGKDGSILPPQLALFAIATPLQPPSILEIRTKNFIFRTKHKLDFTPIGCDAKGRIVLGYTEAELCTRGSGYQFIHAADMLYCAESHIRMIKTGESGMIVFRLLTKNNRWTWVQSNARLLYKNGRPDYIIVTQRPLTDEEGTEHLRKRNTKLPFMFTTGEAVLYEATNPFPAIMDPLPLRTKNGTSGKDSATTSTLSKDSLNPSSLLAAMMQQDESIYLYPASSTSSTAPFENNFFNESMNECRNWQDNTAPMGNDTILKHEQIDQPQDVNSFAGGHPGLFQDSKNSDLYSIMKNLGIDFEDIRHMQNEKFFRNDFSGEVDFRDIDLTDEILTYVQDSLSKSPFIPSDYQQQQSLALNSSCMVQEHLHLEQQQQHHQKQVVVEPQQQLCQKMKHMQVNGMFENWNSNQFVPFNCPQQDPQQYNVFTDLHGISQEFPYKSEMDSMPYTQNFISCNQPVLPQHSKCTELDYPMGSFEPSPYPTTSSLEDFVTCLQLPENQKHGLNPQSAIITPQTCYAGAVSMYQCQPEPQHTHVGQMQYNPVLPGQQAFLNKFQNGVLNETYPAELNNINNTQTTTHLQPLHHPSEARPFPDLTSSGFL
Chain of Peroxisome proliferator-activated receptor gamma (Homo sapiens) (P37231 whole entry, looked up): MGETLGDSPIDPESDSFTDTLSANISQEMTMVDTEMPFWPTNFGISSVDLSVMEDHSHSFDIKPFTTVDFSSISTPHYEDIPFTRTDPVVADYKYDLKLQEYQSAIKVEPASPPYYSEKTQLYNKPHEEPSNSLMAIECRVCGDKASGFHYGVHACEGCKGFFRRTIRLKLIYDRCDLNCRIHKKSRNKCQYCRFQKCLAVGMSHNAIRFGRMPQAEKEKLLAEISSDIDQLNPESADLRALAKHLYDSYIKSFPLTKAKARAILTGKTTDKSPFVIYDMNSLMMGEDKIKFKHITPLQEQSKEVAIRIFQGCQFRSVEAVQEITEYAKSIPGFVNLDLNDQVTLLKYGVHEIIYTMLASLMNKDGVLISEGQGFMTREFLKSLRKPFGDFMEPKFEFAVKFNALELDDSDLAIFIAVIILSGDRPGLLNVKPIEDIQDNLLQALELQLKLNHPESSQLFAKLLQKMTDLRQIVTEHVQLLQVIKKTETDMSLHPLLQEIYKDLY
Chain of Estrogen receptor (Homo sapiens) (P03372 whole entry, looked up): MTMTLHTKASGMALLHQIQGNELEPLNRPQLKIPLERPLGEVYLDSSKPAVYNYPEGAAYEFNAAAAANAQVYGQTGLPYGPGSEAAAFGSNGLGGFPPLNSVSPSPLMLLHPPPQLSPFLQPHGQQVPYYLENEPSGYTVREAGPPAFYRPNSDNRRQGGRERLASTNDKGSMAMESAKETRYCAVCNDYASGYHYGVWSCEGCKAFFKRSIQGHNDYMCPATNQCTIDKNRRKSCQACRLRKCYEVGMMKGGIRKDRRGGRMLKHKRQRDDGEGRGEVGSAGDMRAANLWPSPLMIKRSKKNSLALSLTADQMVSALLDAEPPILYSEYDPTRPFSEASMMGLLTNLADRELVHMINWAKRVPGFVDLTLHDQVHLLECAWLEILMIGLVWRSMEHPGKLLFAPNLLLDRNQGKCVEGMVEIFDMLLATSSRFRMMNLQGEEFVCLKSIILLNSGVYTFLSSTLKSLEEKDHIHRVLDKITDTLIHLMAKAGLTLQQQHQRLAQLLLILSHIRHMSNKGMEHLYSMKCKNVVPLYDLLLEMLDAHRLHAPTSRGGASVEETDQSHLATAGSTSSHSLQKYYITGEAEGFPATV
Chain of Aromatase (Homo sapiens) (P11511 whole entry, looked up): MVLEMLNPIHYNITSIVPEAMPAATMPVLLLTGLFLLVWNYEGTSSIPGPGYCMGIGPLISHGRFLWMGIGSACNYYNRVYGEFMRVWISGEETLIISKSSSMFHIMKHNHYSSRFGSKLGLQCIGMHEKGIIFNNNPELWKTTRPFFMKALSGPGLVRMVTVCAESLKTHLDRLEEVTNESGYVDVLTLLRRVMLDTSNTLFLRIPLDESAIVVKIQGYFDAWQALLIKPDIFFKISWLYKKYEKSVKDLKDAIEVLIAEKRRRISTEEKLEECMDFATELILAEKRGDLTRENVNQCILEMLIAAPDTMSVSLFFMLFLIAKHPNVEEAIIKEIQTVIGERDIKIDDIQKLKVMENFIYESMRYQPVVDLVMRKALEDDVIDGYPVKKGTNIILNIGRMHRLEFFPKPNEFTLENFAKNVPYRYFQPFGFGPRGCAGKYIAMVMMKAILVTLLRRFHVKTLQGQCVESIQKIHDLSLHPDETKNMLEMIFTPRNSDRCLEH

As for `Clc1ccc(Cl)c(Cl)c1Cl`, the Potency result (in test [1]; in [2]; in [4]; in test [5]; with Aromatase (Homo sapiens); in test [6]) was “inactive” in each case. Moreover, the Potency result in [7], in test [8], in test [10], in test [11], in test [12] and in [13] was “inactive” throughout. In addition, in test [14], the Potency result was “inactive”. Besides, the compound was classed as inactive in test [3], in test [9] and in test [15].
As to `O=C(O)c1cc(-c2ccccc2)nc2ccccc12`, the Potency entry (in test [1]; in test [2]; in [4]; in [5]; with Aromatase (Homo sapiens); in test [6]) was “inactive” each time. The Potency result in [8], in test [11], in test [12], in test [13] and in test [14] was “inactive” each time. Moreover, in test [3], the call was inactive. The Potency in test [7] is 58.4 µM (active).
`CCc1ccc(O)cc1`: the Potency entry (in test [1]; in [2]; in test [4]; in test [5]; with Aromatase (Homo sapiens); in [6]) was “inactive” each time. Besides, the Potency entry in test [7], in [8], in [10], in test [11], in test [12] and in test [13] was “inactive” throughout. In test [14], the Potency entry was “inactive”. The compound was called inactive in [3], in [9] and in [15].
On to `CN(CCOc1ccc(CC2SC(=O)NC2=O)cc1)c1ccccn1` (centres undefined), for which the Potency result in [1], in test [16], in test [4], in [17], in test [18] and in test [19] was “inactive” each time. In addition, the Potency result in [5], in [7], in [11], in [13] and in test [14] was “inactive” in each case. In addition, the Potency in [2] was 54.2 µM (active); in test [12], 21.6 µM (active) and inactive. The outcome in [3] was inactive.
For the compound `C=C1CC[C@H](O)CC1=C/C=C1\CCC[C@]2(C)[C@@H]([C@H](C)/C=C/[C@H](C)C(C)C)CC[C@@H]12`, the Potency was 60.6 µM (active) in test [1]; 26.6 µM (active) and 54 µM (active) and 54.5 µM (active) in test [2]; 54.5 µM (active) and 54.9 µM (active) in [4]; “inactive and 61.1 µM (active)” with Aromatase (Homo sapiens); 13.6 µM (active) and 24.3 µM (active) in [12]. For the same compound, in [3], the call was inactive. Also, the Potency result in test [5], in [6], in [7], in test [8], in test [13] and in test [14] was “inactive” each time.
As to `c1ccc2[nH]cnc2c1`, the Potency entry (in test [1]; in test [2]; in test [4]; in test [5]; with Aromatase (Homo sapiens); in [6]) was “inactive” each time. Further, the Potency entry in test [7], in test [8], in test [11], in test [12], in test [13] and in test [14] was “inactive” in each case. For the same compound, the compound was classed as inactive in test [3], in test [9] and in test [15].
With `Oc1ccc2ccccc2c1N=Nc1ccccc1`, the Potency entry in test [1] was “inactive and 54.5 µM (active)”; in [18], 19.3 µM (active) and 30.6 µM (active); in test [5], “inactive and 34.4 µM (active)”; in test [6], 30.6 µM (active) and 24.3 µM (active); in test [7] it was 3.06 µM (active). The Potency entry (in test [2]; in [16]; in test [4]; in test [17]; in the test with Aromatase (Homo sapiens); in test [11]) was “inactive” throughout. In addition, the Potency entry in [13] and in [14] was “inactive” in each case. The compound was classed as inactive in test [3], in test [9] and in [15].
Take `Cc1cc(NS(=O)(=O)c2ccc(N)cc2)no1`: the Potency entry in test [1], in [2], in [4], in [5], in test [6] and in test [8] was “inactive” each time. Moreover, the Potency entry in [11], in test [12], in test [13] and in [14] was “inactive” in each case. For the same compound, the call in test [3] and in test [15] was inactive.
